# From PubChem BioAssay (Tox21)
# Inconclusive results are not listed. Entries that show only a call come without a potency. Active and inactive are the calls of the source. The call rests on the fitted dose curve.
# Assay: cAMP Responsive Elements (CRE) small molecule agonists, cell-based qHTS assay (AID 1963590)
# Conditions: CRE-bla HEK293T, beta-lactamase FRET ratio, 3 h; series mostly up to 92.4 µM
# Source text: U.S. Tox21 Program National Center for Advancing Translational Sciences [NCATS] Division of Preclinical Innovation [DPI] U.S. Environmental Protection Agency [EPA] National Institutes of Environmental Health Sciences [NIEHS] National Toxicology Program [NTP] U.S. Food and Drug Administration [FDA] Tox21 Assay Overview: CREB (cyclic-AMP Responsive Element Binding Protein) is a cellular transcription factor. It binds to certain DNA sequences called cAMP Responsive Elements (CRE) and regulates the transcription of the genes. […] This cell line can be used to find agonists/antagonists of the cyclic AMP signaling pathway. The activation of the report gene under culture conditions can be detected by fluorescence intensity. This cell line has been used to screen the Tox21 10K compound library to identify agonists that induce oxidative stress.
# Tox21 Assay Protocol Summary: CRE-bla Hek 293T cells were suspended in assay medium (DMEM containing 10% dialyzed FBS, 0.1 mM NEAA, 1 mM sodium pyruvate and 25 mM HEPES) and dispensed at 2,000 cells/5 uL /well into 1536-well black wall/clear bottom plates using a Multidrop Combi (ThermoFisher Scientific, Waltham, MA) dispenser. After the assay plates were incubated at 37 C/5% CO2 for 18 hrs, 23 nL of compounds dissolved in DMSO, positive controls or DMSO only was transferred to the assay plate by a pintool workstation (Kalypsys, San Diego, CA). After the plates were incubated at 37 C/5% CO2 for 3 hrs, 1 uL of LiveBLAzer B/G FRET substrate (Invitrogen, Carlsbad, CA) was added to each well using Bioraptr Flying Reagent Dispenser (FRD, Aurora Discovery, San Diego, CA). The plates were incubated at room temperature for 2 h.
SMILES,Potency,activation
CCC(C)CCCC(C)(C)O (stereo not given),inactive,–
CN(Cc1cc(Br)cc(Br)c1N)C1CCCCC1,inactive,–
CC(C)C[C@@H](N)C(=O)O,–,0.0359% [at 19 µM] (inactive)
CCOCCn1c(C2CCN(CCc3ccc(C(C)(C)C(=O)O)cc3)CC2)nc2ccccc21,inactive,–
NC1CCN(c2cccc(Cl)n2)CC1,inactive,–
Cc1ccc(NC(N)=O)cc1,inactive,–
CC(=O)NO,inactive,–
Cc1ncc(CO)c(C=O)c1O,inactive,–
C=C(C)C(=O)OCCCC,inactive,–
N=c1ccn2c(n1)O[C@H]1[C@H](O)[C@@H](CO)O[C@H]12,inactive,–
CC(COc1ccccc1)NC(C)C(O)c1ccc(O)cc1 (stereo not given),inactive,–
CCNS(=O)(=O)c1ccc(C)cc1,inactive,–
CN1CCC(=C2c3ccccc3CC(=O)c3sccc32)CC1,inactive,–
CCN(CC)CCNc1ccc(CNC=O)c2sc3ccc(OC)cc3c(=O)c12,inactive,–
O=C(CCCCC(=O)Nc1c(I)cc(I)c(C(=O)O)c1I)Nc1c(I)cc(I)c(C(=O)O)c1I,inactive,–
CCCCNS(=O)(=O)c1ccc(C)cc1,inactive,–
CCOC(=O)[C@H](CCc1ccccc1)N[C@@H](C)C(=O)N1CCC[C@H]1C(=O)O,inactive,–
C=CC1CO1 (stereo not given),inactive,–
CC(=O)Nc1ccc(S(N)(=O)=O)cc1,inactive,–
c1ccc(CNCCNCc2ccccc2)cc1,inactive,–

SMILES,Potency,activation
O=S(=O)(O)c1ccc(O)c2ncccc12,inactive,–
Oc1ccc(Cl)c2cccnc12,inactive,–
CC(=O)c1c(C)cc(C(C)(C)C)cc1C,inactive,–
Oc1cccc2[nH]ccc12,inactive,–
Nc1ccc(S(=O)(=O)NC(=O)c2ccccc2)cc1,inactive,–
O=S(=O)(O)CCO,inactive,–
OC1CCCc2ccccc21 (stereo not given),inactive,–
O=S(O)(O)=S,–,-0.269% [at 8.39 µM] (inactive)
c1ccc(CNc2ncnc3nc[nH]c23)cc1,inactive,–
C=COCC(C)C,inactive,–
NCC(=O)O,–,-1.05% [at 19 µM] (inactive)
Cc1ccc(C=O)s1,inactive,–
Cl[Si](Cl)(c1ccccc1)c1ccccc1,inactive,–
COC(C)(C)CCCC(C)CC=O (stereo not given),inactive,–
O=C(Oc1ccccc1)c1ccccc1C(=O)Oc1ccccc1,inactive,–
CC(=O)C1CCCCC1=O (stereo not given),inactive,–
CCCCCCCCOCCCN,inactive,–
CC(=O)OC1CCCCC1C(C)(C)C (stereo not given),inactive,–
CC(C)C(=O)OCC(C)(C)C(O)C(C)C (stereo not given),inactive,–
CO[Si](CCCNc1ccccc1)(OC)OC,inactive,–
